# Experimental data taken from PubChem BioAssay AID720504 (National Center for Advancing Translational Sciences (NCATS), 2013).
# The whole screen tested about 360,000 compounds, of which about 10,000 (2.8%) were called active. About 4% were inconclusive and are not listed. The sample holds actives, similar compounds and a random draw of the others, so the mix is not that of the screen. Calls come from the whole dose curve; as a rule, active = well fitted inhibition curve with a large enough effect; inconclusive = small, poorly fitted or top-dose-only effect; inactive = flat fitted curve, though single readings scatter.
# Molecular target: Serine/threonine-protein kinase PLK1 (Homo sapiens) (UniProt P53350)
# Assay: qHTS for Inhibitors of PLK1-PDB (polo-like kinase 1 - polo-box domain): Primary Screen; note: nearly all actives have a fitted effect of over 65% in size; for max response, negative = inhibition: series mostly up to about 57 µM
# Details: Plk1 PBD binding of FITC phosphopeptide, fluorescence polarization
# % is set by controls: 0 for no effect and ±100 for the full control effect; potency is the fitted concentration of half-maximal effect.
# Serine/threonine-protein kinase PLK1 (Homo sapiens), sequence (P53350 whole entry, looked up, the tested form may be a part): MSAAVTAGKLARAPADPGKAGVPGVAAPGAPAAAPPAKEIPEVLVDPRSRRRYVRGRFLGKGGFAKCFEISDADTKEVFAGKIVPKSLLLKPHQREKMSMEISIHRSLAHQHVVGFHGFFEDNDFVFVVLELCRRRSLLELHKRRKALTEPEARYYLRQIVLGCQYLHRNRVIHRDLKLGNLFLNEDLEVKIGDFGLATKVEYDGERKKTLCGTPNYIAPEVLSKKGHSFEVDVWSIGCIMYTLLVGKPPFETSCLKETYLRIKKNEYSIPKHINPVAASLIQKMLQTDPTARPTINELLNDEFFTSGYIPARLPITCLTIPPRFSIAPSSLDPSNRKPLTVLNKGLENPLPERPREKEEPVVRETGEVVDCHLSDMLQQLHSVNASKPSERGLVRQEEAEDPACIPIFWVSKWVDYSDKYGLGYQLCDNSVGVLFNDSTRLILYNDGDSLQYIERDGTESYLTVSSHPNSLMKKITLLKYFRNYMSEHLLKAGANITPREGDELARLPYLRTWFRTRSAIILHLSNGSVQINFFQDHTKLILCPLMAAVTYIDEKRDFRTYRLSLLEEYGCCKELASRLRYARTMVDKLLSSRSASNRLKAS
Compound,"max response, negative = inhibition",Potency
CN(C)[C@@H]1C(=O)C(C(N)=O)=C(O)[C@@]2(O)C(=O)C3=C(O)c4c(O)ccc(Cl)c4[C@@H](O)[C@H]3C[C@@H]12,-16.8% (inactive),
O=C(N/N=C/c1cc2c(cc1Br)OCO2)C1COc2ccccc2O1 (stereo not drawn),6.15% (inactive),
COc1cccc(N2C(=O)CC(N3CCc4ccccc4C3)C2=O)c1 (stereo not drawn),-2.65% (inactive),
CC(=O)NC(c1ccccc1)c1nc(-c2ccccc2C)cs1 (stereo not drawn),-5.3% (inactive),
O=C(NC(=S)Nc1ccc(Cl)c(C(=O)O)c1)c1cncc(Br)c1,-11.2% (inactive),
COc1ccc2cc(C3=CC(=O)C[C@H](c4ccc5c(c4)OCO5)C3)ccc2c1,4.54% (inactive),
Cc1nnsc1S(=O)(=O)Cc1ccccc1Cl,-7.17% (inactive),
CC1=NN(C(=O)c2ccc(Br)cc2)C(O)(c2ccccc2)C1 (stereo not drawn),-4.08% (inactive),
COc1ccc(NC(=O)C2=NNC(=O)CC2)cc1S(=O)(=O)N1CCCCC1,,16.8 µM (active)
O=C(C[C@H]1C[C@@H]2c3cc(NC(=O)C4CCC4)ccc3O[C@@H]2[C@H](CO)O1)NC1CCCCC1,-5.12% (inactive),
CCOC(=O)C(C)n1cnc2c(nnn2-c2cccc(OC)c2)c1=O (stereo not drawn),1.99% (inactive),
O=[N+]([O-])/C=C/c1ccc2c(ccn2Cc2ccccc2)c1,,3.36 µM (active)
CCCC1(C(=O)OCC)NC(c2ccc(N(C)C)cc2)C2C(=O)N(c3ccc4c(c3)OCCO4)C(=O)C21 (stereo not drawn),0.149% (inactive),
O=C(CSc1nnnn1C1CCCC1)N1CCCCC1,-1.23% (inactive),
COCOCCn1cc(CN2CCS(=O)(=O)N(Cc3ccc(-c4ccccc4)cc3)C(CC(C)C)C2=O)nn1 (stereo not drawn),-0.127% (inactive),
Cc1cccc(C)c1NC(=O)CN1CCN(c2ccc(F)cc2)CC1,-2.75% (inactive),
Cc1ccc2c(c1)C(c1ccccc1)N(C(=O)c1ccc(S(=O)(=O)N3CCOCC3)cc1)CC(=O)N2 (stereo not drawn),,23.8 µM (active)
COc1ccccc1-n1cn[nH]c1=S,-29.4% (inactive),
CNc1ccc(SC#N)cc1,,23.8 µM (active)
Cc1noc(C)c1NC(=O)N(C)C[C@@H]1Oc2cc(Br)ccc2S(=O)(=O)N([C@@H](C)CO)C[C@H]1C,2.61% (inactive),
COc1ccc2nc(N3C(=O)C(O)=C(C(=O)c4ccco4)C3c3ccco3)sc2c1 (stereo not drawn),-16.7% (inactive),
CCCCCc1c(-c2ccc(OC)c(OC)c2)ncn1CCc1ccccc1OC,-4.35% (inactive),

Compound,"max response, negative = inhibition",Potency
CCCCc1nc2ccc(F)cc2cc1C,-7.86% (inactive),
CCOc1cc(C(=S)N2CCOCC2)ccc1OS(=O)(=O)c1ccc(Br)cc1,-16.5% (inactive),
O=C(CCC1CCCN(C(=O)c2ccc(F)c(F)c2)C1)N1CCN(c2ccccn2)CC1 (stereo not drawn),-12.1% (inactive),
Cc1nonc1C(=O)N/N=C/c1ccc(O)cc1,-1.21% (inactive),
O=C(O)c1ccc(NC(=O)c2cn(-c3ccccc3)nc2-c2ccc(Cl)cc2)cc1,,26.7 µM (active)
Brc1ccc(C2=CC(c3ccco3)n3ncnc3N2)cc1 (stereo not drawn),,23.8 µM (active)
C=CCOc1c(Br)cc(/C=N\n2nnnc2N)cc1OC,-13.9% (inactive),
CC1(C(=O)NS(=O)(=O)c2ccccc2Cl)CCN1C(=O)c1cccc(F)c1 (stereo not drawn),-14.1% (inactive),
CC(=O)Nc1cc(-c2ccc(N3CCN(C)CC3)cc2)cn2c(-c3ccc(F)cc3)cnc12,1.71% (inactive),
CCC(C(=O)NC(C)(C)C)n1c(-c2ccccc2)nc2ccccc21 (stereo not drawn),0.0436% (inactive),
Cc1cccc(C)c1Cn1c(C)c(C(=O)NCc2cccc(Cl)c2)sc1=O,-19.8% (inactive),
Cc1cccc(NC(=O)CN2CCCN(S(=O)(=O)c3ccc(Br)s3)CC2)c1,,21.2 µM (active)
CCCCC[C@H](C)N1C[C@@H](COCc2ccccc2)Oc2cc(N3CCC[C@@H]3CO)ccc2S1(=O)=O,-6.61% (inactive),
CS(=O)(=O)c1ccc(Cl)c(NC(=O)Nc2ccccc2)c1,,23.8 µM (active)
CC1CCN(c2oc(-c3ccccc3F)nc2C#N)CC1,1.03% (inactive),
O[C@@H]1C[C@H](c2ccccc2)N(Cc2cccs2)C[C@H]1n1cc(C2CC2)nn1,-0.363% (inactive),
CN(C)/C=C1/Nc2ccccc2C1=O,,26.7 µM (active)
O=C(NN=Cc1ccccc1O)NN=Cc1ccccc1O,-11.7% (inactive),
COC(=O)C1(C(=O)OC)C/C=C\CN(S(=O)(=O)c2ccccc2[N+](=O)[O-])CCC1,3.46% (inactive),
COc1ccccc1N1CC(C(=O)Nc2nnc(SCC(=O)NCC3CCCO3)s2)CC1=O (stereo not drawn),-29% (inactive),
CCOC(=O)c1cc(C)nc(S(C)(=O)=O)c1C#N,-3.21% (inactive),
